The values below come from PubChem BioAssay.

Several values for one entry are separate records, joined by “and”; a condition that tells them apart may be missing. Equal values may be shown once. Activity calls are given as the source filed them. No rule for the calls is given here.

Chain of Lethal factor (Bacillus anthracis) (P15917 whole entry, looked up): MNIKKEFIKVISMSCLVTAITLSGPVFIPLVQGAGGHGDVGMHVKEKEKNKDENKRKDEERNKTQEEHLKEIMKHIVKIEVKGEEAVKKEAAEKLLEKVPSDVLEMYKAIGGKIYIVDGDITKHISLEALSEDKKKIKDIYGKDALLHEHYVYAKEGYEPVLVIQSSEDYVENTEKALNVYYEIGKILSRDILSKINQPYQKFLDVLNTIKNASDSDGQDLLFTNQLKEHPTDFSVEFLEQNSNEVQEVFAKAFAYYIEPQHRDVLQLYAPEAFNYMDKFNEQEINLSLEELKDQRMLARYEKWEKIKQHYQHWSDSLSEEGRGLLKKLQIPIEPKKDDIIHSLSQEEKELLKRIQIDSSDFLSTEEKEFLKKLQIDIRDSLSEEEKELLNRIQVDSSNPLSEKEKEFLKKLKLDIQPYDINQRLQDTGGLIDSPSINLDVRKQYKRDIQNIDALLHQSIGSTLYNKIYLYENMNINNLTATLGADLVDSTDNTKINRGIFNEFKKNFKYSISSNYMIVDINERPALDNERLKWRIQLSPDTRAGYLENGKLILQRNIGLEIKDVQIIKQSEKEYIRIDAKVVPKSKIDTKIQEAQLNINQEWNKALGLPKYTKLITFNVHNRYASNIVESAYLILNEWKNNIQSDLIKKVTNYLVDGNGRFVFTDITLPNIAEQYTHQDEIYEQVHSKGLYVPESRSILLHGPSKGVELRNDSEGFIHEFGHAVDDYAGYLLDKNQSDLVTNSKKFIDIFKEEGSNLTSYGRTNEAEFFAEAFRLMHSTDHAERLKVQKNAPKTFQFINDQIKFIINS

This assay addresses Lethal factor (Bacillus anthracis) (UniProt P15917). As to the kind of experiment: Bacillus anthracis lethal factor inhibition, microsphere flow cytometry protease assay, validation at 10 µM (AID 588461). The settings on record: multiplex microsphere protease cleavage assay, active compounds read high.
As for `CN1C[C@H](CNC(=O)OCc2ccccc2)C[C@@H]2c3cccc4c3c(cn4C)C[C@H]21`, the inhibition is -7.6% (inactive).

Turning to `C[N+]1(C)C2CCC1CC(OC(=O)C(CO)c1ccccc1)C2` (stereo not given), the inhibition was 2.6% (inactive).

For `CCC1(c2ccccc2)C(=O)N(COC)C(=O)N(COC)C1=O`, the inhibition was 0.4% (inactive).

In the case of `CCn1c(O)c(C(=O)CC2NCCc3ccccc32)c(=O)n(CC)c1=S` (stereo not given), the inhibition is -11.5% (inactive).

For `NC(=O)CN1CCCC1=O`, the inhibition is 1.1% (inactive).

With `Cc1ccsc1C(=O)C1CCCN(Cc2cc3ccccc3o2)C1` (stereo not given), the inhibition was -1% (inactive).

In the case of `CN1C2CCC1CC(OC(=O)c1ccc(Cl)cc1)C2` (stereo not given), the inhibition was -2.9% (inactive).

In the case of `Cn1c(O)c(C=NCCc2c[nH]c3ccccc23)c(=O)n(C)c1=O`, the inhibition was -1.6% (inactive).

Take `CC12CN3CC(C)(CN(C1)C3c1cccs1)C2=O` (stereo not given): the inhibition was -4.2% (inactive).

With `[N-]=[N+]=CC(=O)OC[C@H](N)C(=O)O`, the inhibition is 2.3% (inactive).

In the case of `COP(=O)(OC)C(O)C(Cl)(Cl)Cl` (stereo not given), the inhibition was -2.9% (inactive).

Regarding `CC(C)[N+](C)(CCC(C(N)=O)(c1ccccc1)c1ccccc1)C(C)C`, the inhibition is -9.4% (inactive).

As to `C[C@@]1(CO)[C@H](O)CC[C@@]2(C)[C@H]1CC[C@H]1C[C@@H]3C[C@@]12CC[C@]3(O)CO`, the inhibition was -0.5% (inactive).

As for `O=C1CCCC2=C1C(c1cccnc1)Nc1ccccc1N2` (stereo not given), the inhibition was -4% (inactive).

Turning to `O=c1[nH]c(=S)n(-c2ccccc2)c(O)c1/C=N/N1CCCCC1c1cccnc1` (stereo not given), the inhibition is -6.8% (inactive).

In the case of `Clc1ccc(C2NCCc3[nH]cnc32)cc1` (stereo not given), the inhibition is -5.5% (inactive).

Turning to `Cc1ccc(-n2c(C)cc(/C=C3/C(=O)NC(=O)N(C)C3=O)c2C)cc1`, the inhibition was -5% (inactive).

As for `C[N+]1(C)CCc2cc3c(cc2[C@H]1[C@@H]1OC(=O)c2c1ccc1c2OCO1)OCO3`, the inhibition was 1% (inactive) and -2.4% (inactive).

As for `COc1ccc(NC2=NCC(C)S2)cc1` (stereo not given), the inhibition was -2.7% (inactive).

With `CC12CN3CC(C)(CN(C1)C3c1cccs1)C2O` (stereo not given), the inhibition is 7.5% (inactive).

Regarding `O=C1NCCN2CCCC12` (stereo not given), the inhibition was 5.9% (inactive).

Take `NNC(=O)c1ccc(Cl)cc1`: the inhibition is 6.8% (inactive).

As for `CN1CCN(C(=O)OC2c3nccnc3C(=O)N2c2ccc(Cl)cn2)CC1` (stereo not given), the inhibition was 1.7% (inactive).

In the case of `O=c1[nH]c2ccccc2n1C1CCN(CCCC(c2ccc(F)cc2)c2ccc(F)cc2)CC1`, the inhibition was -3% (inactive).

For `O=C1NC(=O)C2(Cc3ccccc3N3CCCC32)C(=O)N1c1ccc(Cl)cc1` (stereo not given), the inhibition is 0.9% (inactive).

In the case of `CC1CCC[C@H](O)CCCCCc2cc(O)cc(O)c2C(=O)O1` (stereo not given in full), the inhibition was -2.4% (inactive).

As for `O=c1cccc2n1C[C@H]1C[C@@H]2CN2CCCC[C@@H]12`, the inhibition was -7.3% (inactive).

Consider `CC(=O)OC1C2CCC1C(N1CCCC1)CC2` (stereo not given), for which the inhibition was -5.2% (inactive).

As for `CCOc1ccc(C2C(C#N)=C(N)Oc3c2c(=O)oc2ccccc32)cc1` (stereo not given), the inhibition was 0.5% (inactive).

`COc1cc2c3cc1Oc1cc(ccc1O)C[C@@H]1c4c(cc(OC)c(O)c4Oc4ccc(cc4)C[C@H]3N(C)CC2)CCN1C`: the inhibition is -7.1% (inactive).

For `CN1CC[C@@]23CCCC[C@@H]2[C@@H]1Cc1ccc(O)cc13`, the inhibition is -1.3% (inactive).

With `O=c1c2ccccc2[se]n1-c1ccccc1`, the inhibition is -9.3% (inactive).

Regarding `CC[N+]1(C)CCCC(OC(=O)C(O)(c2ccccc2)c2ccccc2)C1` (stereo not given), the inhibition was 8% (inactive).

In the case of `C[C@]12CCC(=O)C=C1CCC1C2CC[C@@]2(C)C1CC[C@@]2(O)CC#N` (stereo not given in full), the inhibition is -2.6% (inactive).

With `C[C@H]1CC[C@@]2(C)[C@@H](CC[C@@H]3[C@@H]2CC[C@]2(C)[C@@H](O)CC[C@@H]32)C1`, the inhibition was -4.7% (inactive).

For the compound `C[C@H]1OC[C@@H](C[N+](C)(C)C)O1`, the inhibition is 4.6% (inactive).

In the case of `CC(C)(C)C(O)C(Oc1ccc(Cl)cc1)n1cncn1` (stereo not given), the inhibition was -4.4% (inactive).

For the compound `C[C@@H]1O[C@@H](O[C@H]2C[C@@H](O)[C@]3(CO)[C@H]4[C@H](O)C[C@]5(C)[C@@H](C6COC(=O)C6)CC[C@]5(O)[C@@H]4CC[C@]3(O)C2)[C@H](O)[C@H](O)[C@H]1O` (stereo not given in full), the inhibition is 3.5% (inactive).

As to `CC(=O)c1ccc(-c2ccccc2)cc1`, the inhibition was -1.9% (inactive).

As for `CCOC(=O)c1cc2c(cn1)[nH]c1ccccc12`, the inhibition is -1.3% (inactive).
